Growth inhibition, inhibition and outcome data for 20 compounds are collected here from PubChem BioAssay.

SMILES strings stand for the structures. Unmarked numbers belong to inactive results. For some of these results: Potency and affinity values are given separately. Calls of active or inactive are those of the source. Unless noted, no rule for the calls is given here.

Assay [1] in a line: antimalarial activity against Dd2 strain (AID 2302;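 active = growth inhibition above 50% at the single 2 µM test dose, taken to imply half-maximal potency below 2 µM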;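 also: 0% = DMSO untreated growth and 100% = chloroquine plus artemisinin killed control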). Particulars: P. falciparum Dd2 in RBCs, LDH growth readout, 72 h; at 2 µM; active compounds read high.
Assay [2] in a line: HepG2 cytotoxicity, primary screen, cytotoxicity control for P. falciparum antimalarial project, cell-based, ATP luminescence (AID 2303;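 active = inhibition above 50%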;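 also: 0% = DMSO wells and 100% = digitonin-killed cells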). Particulars: HepG2 viability, 24-48 h, at 10 µM, active compounds read high.
The target in assay [3] is L-lactate dehydrogenase (Plasmodium falciparum (isolate CDC / Honduras)) (UniProt Q27743). Briefly: PfLDH activity inhibition – cell lysate, 3D7 strain, counter-screen for P. falciparum growth inhibition project (AID 2304).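 Also: 0% = vehicle and 100% = reference inhibitor.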 The following applies: P. falciparum 3D7 crude extract, LDH APAD/NBT absorbance; at 2 µM; active compounds read high. (In general: A counterscreen serves to expose hits that act by an unwanted route or on another target.)

Assay [4] is described as follows: inhibition of 3D7 malaria parasite growth – strain 3D7 (AID 2306).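 Also: 0% = DMSO wells and 100% = chloroquine plus artemisinin control wells.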 Particulars: P. falciparum 3D7 erythrocytic growth, LDH absorbance, 72 h; at 2 µM; active compounds read high.
In assay [5] the target is Calcium-dependent protein kinase 1 (Plasmodium falciparum (isolate 3D7)) (UniProt P62344). Nature of the assay: PfCDPK1 kinase inhibitors, biochemical, TCAMS library (AID 1159585; cut-off not given, nearly all actives have IC50 up to about 0.98 µM;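 also: inhibitors leave more ATP so luminescence rises with inhibition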). The following applies: recombinant PfCDPK1, Kinase-Glo ATP depletion luminescence. (In general: Kinase-Glo measures the ATP left after a reaction by luminescence.)
Assay [6] addresses Plasmodium falciparum protein kinase 6 (PK6, PF3D7_1337100) (UniProt Q8IDW1). Briefly: PfPK6 kinase inhibitors, biochemical, TCAMS library (AID 1159586). Particulars: recombinant PfPK6, Kinase-Glo ATP depletion luminescence.
Assay [7] concerns the target Protein kinase 7 (PK7), Plasmodium falciparum 3D7 (PF3D7_0213400) (UniProt Q7YTF7). Briefly: inhibition of Plasmodium PK7 catalytic activity – biochemical, TCAMS antimalarial set, Kinase-Glo luminescence (AID 1159587). The following applies: recombinant PfPK7, Kinase-Glo ATP depletion luminescence.
Assay [8] addresses Calcium-dependent protein kinase 4 (Plasmodium falciparum (isolate 3D7)) (UniProt Q8IBS5). Briefly: PfCDPK4 kinase inhibitors, biochemical, TCAMS library (AID 1159588; cut-off not given, nearly all actives have IC50 up to about 0.91 µM). The following applies: recombinant PfCDPK4, Kinase-Glo ATP depletion luminescence.

L-lactate dehydrogenase (Plasmodium falciparum (isolate CDC / Honduras)), sequence (Q27743 whole entry, looked up): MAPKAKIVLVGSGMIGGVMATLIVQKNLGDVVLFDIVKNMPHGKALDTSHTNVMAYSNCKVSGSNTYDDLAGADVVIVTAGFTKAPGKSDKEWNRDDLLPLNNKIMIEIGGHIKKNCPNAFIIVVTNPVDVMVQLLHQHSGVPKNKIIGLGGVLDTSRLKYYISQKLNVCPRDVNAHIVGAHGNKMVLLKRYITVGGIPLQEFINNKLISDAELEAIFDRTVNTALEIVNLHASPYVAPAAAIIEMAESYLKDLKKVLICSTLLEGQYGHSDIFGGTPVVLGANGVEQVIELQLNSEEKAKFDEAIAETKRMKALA
Calcium-dependent protein kinase 4 (Plasmodium falciparum (isolate 3D7)), sequence (Q8IBS5 whole entry, looked up): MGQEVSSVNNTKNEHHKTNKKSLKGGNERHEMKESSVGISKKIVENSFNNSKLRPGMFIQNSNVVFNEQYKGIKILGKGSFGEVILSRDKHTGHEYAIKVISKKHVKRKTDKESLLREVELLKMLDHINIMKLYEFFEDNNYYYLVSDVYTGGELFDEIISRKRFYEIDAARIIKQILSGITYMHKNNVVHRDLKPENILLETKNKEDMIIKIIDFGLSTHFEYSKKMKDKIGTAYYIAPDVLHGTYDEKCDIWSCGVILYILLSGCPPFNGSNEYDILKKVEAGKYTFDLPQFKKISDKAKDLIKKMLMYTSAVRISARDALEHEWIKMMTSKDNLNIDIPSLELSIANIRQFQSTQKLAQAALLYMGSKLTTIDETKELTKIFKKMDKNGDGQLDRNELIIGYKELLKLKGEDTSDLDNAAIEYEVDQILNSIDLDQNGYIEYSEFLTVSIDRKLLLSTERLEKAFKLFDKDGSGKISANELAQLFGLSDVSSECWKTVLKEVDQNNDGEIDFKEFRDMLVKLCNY
Plasmodium falciparum protein kinase 6 (PK6, PF3D7_1337100), sequence (Q8IDW1 1-305): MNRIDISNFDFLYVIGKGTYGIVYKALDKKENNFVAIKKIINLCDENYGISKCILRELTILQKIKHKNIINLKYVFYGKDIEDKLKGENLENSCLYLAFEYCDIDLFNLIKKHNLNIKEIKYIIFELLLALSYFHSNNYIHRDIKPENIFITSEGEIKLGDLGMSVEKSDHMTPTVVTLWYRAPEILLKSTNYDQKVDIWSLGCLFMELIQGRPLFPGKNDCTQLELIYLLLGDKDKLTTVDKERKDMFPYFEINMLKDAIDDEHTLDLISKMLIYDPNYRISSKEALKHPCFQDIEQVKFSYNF
Calcium-dependent protein kinase 1 (Plasmodium falciparum (isolate 3D7)), sequence (P62344 whole entry, looked up): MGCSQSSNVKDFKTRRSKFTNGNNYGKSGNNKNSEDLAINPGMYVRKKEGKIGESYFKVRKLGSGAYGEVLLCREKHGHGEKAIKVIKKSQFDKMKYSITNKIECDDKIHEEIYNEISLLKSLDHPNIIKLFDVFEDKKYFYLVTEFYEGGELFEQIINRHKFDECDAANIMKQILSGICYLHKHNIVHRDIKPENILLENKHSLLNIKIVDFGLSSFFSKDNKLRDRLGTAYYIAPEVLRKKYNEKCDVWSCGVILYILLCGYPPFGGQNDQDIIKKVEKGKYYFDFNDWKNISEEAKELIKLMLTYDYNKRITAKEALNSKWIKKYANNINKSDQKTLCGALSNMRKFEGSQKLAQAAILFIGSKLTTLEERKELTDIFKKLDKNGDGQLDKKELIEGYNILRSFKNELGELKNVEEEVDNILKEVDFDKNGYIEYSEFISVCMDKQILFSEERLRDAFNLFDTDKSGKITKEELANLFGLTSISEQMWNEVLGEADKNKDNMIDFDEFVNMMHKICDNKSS
Protein kinase 7 (PK7), Plasmodium falciparum 3D7 (PF3D7_0213400), sequence (Q7YTF7 1-343): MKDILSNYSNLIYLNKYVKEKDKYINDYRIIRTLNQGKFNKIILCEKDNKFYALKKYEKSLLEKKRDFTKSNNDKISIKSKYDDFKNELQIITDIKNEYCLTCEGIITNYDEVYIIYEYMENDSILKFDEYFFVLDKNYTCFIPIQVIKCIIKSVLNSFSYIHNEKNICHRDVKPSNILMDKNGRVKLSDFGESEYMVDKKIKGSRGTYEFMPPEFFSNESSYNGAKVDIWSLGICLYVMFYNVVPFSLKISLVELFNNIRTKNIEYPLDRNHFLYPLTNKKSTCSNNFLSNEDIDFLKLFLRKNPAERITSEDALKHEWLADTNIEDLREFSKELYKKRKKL

What is called inhibition is the drop in the measured response relative to a control, in per cent. As for `CN1CCc2ccc(NC(=O)Nc3cccc(C(=O)c4ccccc4)c3)cc2C1`, the growth inhibition in assay [1] is 16%; in assay [4] it was 83% (active). Besides, the inhibition in assay [2] is 11%; in assay [3], -1%. Besides, the result in assay [5], in assay [6], in assay [7] and in assay [8] was inactive.

As for `CNCc1cccc(-c2ccc3ccnc(N)c3c2)c1`, the figures for the growth inhibition in assay [1] and in assay [4] were 98% (active) and 101% (active), respectively. The inhibition is 20% in assay [2] and 3% in assay [3]. The result in assay [5], in assay [6], in assay [7] and in assay [8] was inactive.

With `CC1CC(C)CN(CC(O)CNC(=O)Nc2ccc(Br)cc2)C1` (stereo not given), the growth inhibition in assay [1] was 44%; in assay [4], 94% (active). In addition, the figures for the inhibition in assay [2] and in assay [3] were 13% and 5%, respectively. Besides, the result in assay [5], in assay [6], in assay [7] and in assay [8] was inactive.

For `O=C(NC1CCN(Cc2ccccc2)CC1)c1ccc(CNC2CCN(Cc3ccccc3)CC2)cc1`, the growth inhibition in assay [1] was 58% (active); in assay [4] it was 99% (active). Besides, the inhibition is 14% in assay [2] and 3% in assay [3]. For the same compound, the outcome in assay [5], in assay [6], in assay [7] and in assay [8] was inactive.

With `O=C(Nc1ccc(-c2cncc(NCCCN3CCCC3)c2)cc1)c1ccccc1`, the growth inhibition is 49% in assay [1] and 94% (active) in assay [4]. The inhibition is -1% in assay [2] and -2% in assay [3]. In addition, the result in assay [5], in assay [6], in assay [7] and in assay [8] was inactive.

Consider `N#Cc1ccc2c(c1)CCN(CCC1CCC(NC(=O)/C=C/c3ccc4ccccc4c3)CC1)CC2` (stereo not given), for which the results for the growth inhibition in assay [1] and in assay [4] were 12% and 97% (active), respectively. Also, the inhibition was 20% in assay [2] and 4% in assay [3]. For the same compound, the result in assay [5], in assay [6], in assay [7] and in assay [8] was inactive.

In the case of `c1cc2nc(CCc3nc4ccc(C5=N[C@H]6CCCC[C@H]6N5)cc4[nH]3)[nH]c2cc1C1=N[C@@H]2CCCC[C@@H]2N1`, the growth inhibition was 96% (active) in assay [1] and 93% (active) in assay [4]. In addition, the inhibition in assay [2] is 3%; in assay [3], -2%. For the same compound, the outcome in assay [5], in assay [6], in assay [7] and in assay [8] was inactive.

As to `CCCCCCN1CCC(NCc2cccc(C(F)(F)F)c2)CC1`, the results for the growth inhibition in assay [1] and in assay [4] were 82% (active) and 103% (active), respectively. Moreover, the inhibition in assay [2] is 18%; in assay [3], -6%. Also, the result in assay [5], in assay [6], in assay [7] and in assay [8] was inactive.

Turning to `CCOC(=O)C1=C(C)NC(C)=C(C(=O)OCC)C1(C(=O)OCc1ccccc1)c1cccc(C(F)(F)F)c1`, the growth inhibition was 60% (active) in assay [1] and 88% (active) in assay [4]. The inhibition in assay [2] is -17%; in assay [3], 5%. Also, the result in assay [5], in assay [6], in assay [7] and in assay [8] was inactive.

For the compound `Cc1ccc(C(=O)Cn2nc(-c3ccc(C)c(S(=O)(=O)N4CCCC4)c3)ccc2=O)cc1`, the growth inhibition is 70% (active) in assay [1] and 94% (active) in assay [4]. Besides, the figures for the inhibition in assay [2] and in assay [3] were -1% and -3%, respectively. In addition, the result in assay [5], in assay [6], in assay [7] and in assay [8] was inactive.

As for `COc1cc2nccc(Nc3ccc(OCc4ccc(NC(C)=O)cc4)cc3)c2cc1OC`, the growth inhibition in assay [1] is 95% (active); in assay [4], 101% (active). The figures for the inhibition in assay [2] and in assay [3] were 24% and 3%, respectively. Besides, the result in assay [5], in assay [6], in assay [7] and in assay [8] was inactive.

`O=C(Cc1ccc(NC(=O)c2ccc(O)c(-c3cccc([N+](=O)[O-])c3)c2)cc1)NCCN1CCCCC1`: the growth inhibition was 3% in assay [1] and 89% (active) in assay [4]. Besides, the inhibition in assay [2] and in assay [3] was 4% in each case. Also, the result in assay [5], in assay [6], in assay [7] and in assay [8] was inactive.

For the compound `COc1cccc(-c2ccc3c(-c4cccc(NC(C)=O)c4)cnc(N)c3c2)c1`, the growth inhibition in assay [1] is 83% (active); in assay [4], 99% (active). Further, the inhibition is 71% (active) in assay [2] and -6% in assay [3]. Further, the result in assay [5], in assay [6], in assay [7] and in assay [8] was inactive.

With `Cc1cc(F)ccc1C1CCN(CCCCNC(=O)c2ccc(NC(=O)c3ccc(Cl)cc3)cc2)CC1`, the growth inhibition in assay [1] was 79% (active); in assay [4] it was 101% (active). The inhibition in assay [2] was 19%; in assay [3] it was 0%. Moreover, the outcome in assay [5], in assay [6], in assay [7] and in assay [8] was inactive.

On to `COc1ccc(CCNc2nc(NCc3ccccc3)c3cc(OC)c(OC)cc3n2)cc1OC`, for which the growth inhibition is 91% (active) in assay [1] and 100% (active) in assay [4]. Also, the figures for the inhibition in assay [2] and in assay [3] were 46% and 0%, respectively. In addition, the outcome in assay [5], in assay [6], in assay [7] and in assay [8] was inactive.

With `COc1ccc2nccc(NN=CC=Cc3ccccc3)c2c1`, the growth inhibition in assay [1] is 99% (active); in assay [4] it was 101% (active). Further, the figures for the inhibition in assay [2] and in assay [3] were 11% and -3%, respectively. Also, the result in assay [5], in assay [6], in assay [7] and in assay [8] was inactive.

With `CC1(C)CCC(C)(C)c2c1ccc(C1CCN(CCCCNC(=O)c3ccc(-c4ccc(C#N)cc4)cc3)CC1)c2O`, the growth inhibition was 85% (active) in assay [1] and 100% (active) in assay [4]. Besides, the values for the inhibition in assay [2] and in assay [3] were 81% (active) and 7%, respectively. Besides, the result in assay [5], in assay [6], in assay [7] and in assay [8] was inactive.

As to `NC1CCCN(Cc2ccc(-c3cccc(-c4nc5ccccc5[nH]4)c3)cc2)C1` (stereo not given), the growth inhibition is 26% in assay [1] and 95% (active) in assay [4]. For the same compound, the inhibition was 26% in assay [2] and 2% in assay [3]. The result in assay [5], in assay [6], in assay [7] and in assay [8] was inactive.

For the compound `CCOc1cc(C(=O)NCc2ccc(Cl)c(Cl)c2)ccc1-c1nc2ccc(Cl)cc2[nH]1`, the growth inhibition is 4% in assay [1] and 97% (active) in assay [4]. The inhibition was 10% in assay [2] and -2% in assay [3]. For the same compound, the outcome in assay [5], in assay [6], in assay [7] and in assay [8] was inactive.

`Cc1noc(C)c1-c1cccc(CNCc2ccc(-c3ccc(-c4nc5ccc(C(F)(F)F)cc5[nH]4)cc3)cc2)c1`: the growth inhibition in assay [1] is 97% (active); in assay [4], 102% (active). The inhibition in assay [2] is 35%; in assay [3], 2%. The result in assay [5], in assay [6], in assay [7] and in assay [8] was inactive.
